The supplement of paper PMC11383364
“And” between values parts separate entries of the source, which are not always exact repeats. Identical values can stand only once. ± gives the standard deviation of the averaged measurements.

Each molecule was assayed on SUM149 (assay: percent difference in area under dose-response curve of relative cell number, RPMI vs HPLM; higher = drug relatively more effective in HPLM than RPMI (negative = less effective in HPLM)). Conditions: treatment time: 72 h; dose range: 10-point, 1 nM to 20 µM; media compared: RPMI vs HPLM.

Compound | percent difference in area under dose-response curve
c1ccc(Cn2c(-c3ccc(OC[C@H](C4CCNCC4)n4c(-c5ccccc5)nc5ccccc54)cc3)nc3ccccc32)cc1 [Deltarasin] | -7.63%
CNCc1ccc(-c2[nH]c3cc(F)cc4c3c2CCNC4=O)cc1 [Rucaparib] | -14.3%
Nc1ccn([C@@H]2C=C(CO)[C@@H](O)[C@H]2O)c(=O)n1 [Cyclopentenyl_cytosine] | 2.58%
NC(=O)CCCSc1nc(N)nc(-c2c(Cl)cc3c4c(cccc24)COC3)n1 | -19.2%
CC(=O)c1c(C)c2cnc(Nc3ccc(N4CCNCC4)cn3)nc2n(C2CCCC2)c1=O | -11.4%
CCN(CCCOc1ccc2c(Nc3cc(CC(=O)Nc4cccc(F)c4)[nH]n3)ncnc2c1)CCOP(=O)(O)O [Barasertib] | -20.6%
COc1ccc(C2=N[C@H](c3ccc(Cl)cc3)[C@H](c3ccc(Cl)cc3)N2C(=O)N2CCNC(=O)C2)c(OC(C)C)c1 [Nutlin3b] | 2.03%
CCN(CC)CCCCNc1ncc2cc(-c3cc(OC)cc(OC)c3)c(NC(=O)NC(C)(C)C)nc2n1 | 1.69%
CC[C@]1(O)C[C@@H]2CN(CCc3c([nH]c4ccccc34)[C@@](C(=O)OC)(c3cc4c(cc3OC)N(C)[C@H]3[C@@](O)(C(=O)OC)[C@H](OC(C)=O)[C@]5(CC)C=CCN6CC[C@]43[C@@H]65)C2)C1 [Vinblastine] | -27.2%
CC(C)c1cc(-c2n[nH]c(=O)n2-c2ccc3c(ccn3C)c2)c(O)cc1O [Ganetespib] | -31.8%
Cc1cc(N2CCOCC2)cc2[nH]c(-c3c(NC[C@@H](O)c4cccc(Cl)c4)cc[nH]c3=O)nc12 | -6.07%
Cc1cnc(-c2cnc(NCCNc3ccc(C#N)cn3)nc2-c2ccc(Cl)cc2Cl)[nH]1 | 7.14%
Cc1cccc(CC(=O)N2CCc3c2ccc(-c2cn(C)c4ncnc(N)c24)c3F)n1 | -5.2%
COc1ccccc1-c1cc(Nc2cccc(CS(N)(=O)=O)c2)ncn1 | -3.21%
CCOc1ccn(-c2ccc(F)cc2)c(=O)c1C(=O)Nc1ccc(Oc2ccnc(N)c2Cl)c(F)c1 | -1.99%
COc1cc(OC2CCN(C)CC2)ccc1Nc1ncc2c(n1)n(C1CCCC1)c(=O)n2C | -4.5%
CC(/C=C/C(=O)NO)=C\[C@@H](C)C(=O)c1ccc(N(C)C)cc1 [Trichostatin_A] | -9.24%

Compound | percent difference in area under dose-response curve
Cc1ccc(-c2cc(C(F)(F)F)nn2-c2ccc(S(N)(=O)=O)cc2)cc1 [Celecoxib] | 1.54 ± 3%
O=C(Nc1cccc(C(F)(F)F)c1)Nc1cc(S(=O)(=O)NC2CC2)ccc1-c1ccsc1 | -8.01%
Cc1c(NC(=O)OC[C@@H]2COCCN2)cn2ncnc(Nc3ccc4c(cnn4Cc4cccc(F)c4)c3)c12 | 3.34%
CN1CCCN(C(=O)c2cccc(-c3ccc(/C=C4/C(=O)Nc5ccc(Cl)cc54)o3)c2)CC1 | -26.8%
COc1cc2ncnc(Nc3ccc(F)c(Cl)c3)c2cc1OCCCN1CCOCC1 [Gefitinib] | -2.1%
CS(=O)(=O)CCNCc1ccc(-c2ccc3ncnc(Nc4ccc(OCc5cccc(F)c5)c(Cl)c4)c3c2)o1 [Lapatinib_Ditosylate] | -5.86%
CN(C)CC[C@H](CSc1ccccc1)Nc1ccc(S(=O)(=O)NC(=O)c2ccc(N3CCN(Cc4ccccc4-c4ccc(Cl)cc4)CC3)cc2)cc1[N+](=O)[O-] | -4.67% and 1.88%
O=c1[nH]cc(F)c(=O)[nH]1 [Adrucil] | 1.58%
COc1cccc(-c2cc(F)ccc2[C@H]2Cc3nc(N)nc(C)c3C(=O)N2)n1 | -28.8%
CS(=O)(=O)c1cccc(CNc2nc(Nc3ccc4c(c3)CCC(=O)N4)ncc2C(F)(F)F)c1 | -3.53%
CC(C)c1onc(-c2c(Cl)cccc2Cl)c1COc1ccc(/C=C/c2cccc(C(=O)O)c2)c(Cl)c1 | 7.59%
C=CC(=O)Nc1cc(Nc2nccc(-c3cn(C)c4ccccc34)n2)c(OC)cc1N(C)CCN(C)C | 1.9%
Cc1ccc(NC(=O)c2ccc(CN3CCN(C)CC3)cc2)cc1Nc1nccc(-c2cccnc2)n1 [Imatinib_Mesylate] | -3.71%
Oc1nc(-c2ccc(C(F)(F)F)cc2)nc2c1CSCC2 | -0.882%
COc1ccc(-c2ccc3c(N4CCOC[C@@H]4C)nc(N4CCOC[C@@H]4C)nc3n2)cc1CO | -2.88%
C=C(c1ccc(C(=O)O)cc1)c1cc2c(cc1C)C(C)(C)CCC2(C)C [Bexarotene] | -2.87%
CCOc1cc2ncc(C#N)c(Nc3ccc(F)c(Cl)c3)c2cc1NC(=O)/C=C/CN(C)C [Pelitinib] | 4.27%
